A selection follows.
aSyn UTR act = Activators via SNCA 5'UTR binding, MLPCN | alpha-synuclein 5'UTR reporter, activators screen | activity score, % (tested at 7.5 µM), hits read low | hit rate 7.1% among 300,000; in the data active = activity score below about -60%
Starred values were filed as active, the others as inactive.

SMILES | aSyn UTR act
Cc1ccc(C(=O)NCC(=O)N2CCCC(C(F)(F)F)C2)s1 (stereo not drawn) | -62*
CN(C)c1ccc(NC(=O)c2sc(SCC(=O)Nc3nccs3)nc2N)cc1 | -156*
Cc1cs/c(=N/C(=S)Nc2ccccc2)n1C | -115*
Cc1cnc(C(=O)Nc2ccc(N3CCCCC3)cc2)cn1 | -135*
O=C(CSc1nc2ccccc2s1)c1ccc(O)cc1O | -66*
COc1ccc(NC(=O)n2ncc3c(C)cccc32)cc1 | -88*
O=C(/C=C/c1ccc(Br)o1)Nc1nccs1 | -149*
CCN(C(=O)c1cccs1)c1nc(-c2ccc(OC)cc2)cs1 | -130*
CC(Oc1cccc(Cl)c1)C(=O)Nc1ccc([N+](=O)[O-])cn1 (stereo not drawn) | 55
C/C(=C\C(=O)c1ccccc1)Nc1ccc(N2CCOCC2)cc1 | -63*
CC(C)(C)C(=O)Nc1nnc(CCc2ccccc2)s1 | -126*
CCN(CC)CCn1c(=N)n(CC(=O)c2ccc(C)cc2)c2ccccc21 | -125*
Cc1cc(C)cc(NS(=O)(=O)c2ccc(-c3cnc(C4CC4)o3)cc2)c1 | 93
O=C(Nc1ccc(Cl)c(Cl)c1)c1ccc(Cn2cc(Cl)cn2)cc1 | -120*
CN(C(=O)c1ccco1)c1nnc(-c2ccc(F)cc2)s1 | -200*
CCS(=O)(=O)n1nc(-c2ccc(Cl)cc2)nc1SC | -70*
COC(=O)c1ccc(N2CCC(C)CC2)c(N)c1 | -99*
O=C(CSc1ncnc2ccccc12)N1CCCC1 | -67*
COc1ccc(NC(=S)c2ccc3ccccc3n2)cc1 | -70*
N#Cc1nc(-c2cccc3ccccc23)oc1N1CCCCC1 | -155*
O=C(Nc1ccc2ccccc2n1)c1ccc(Cl)cc1 | -145*
Cc1nc2ccc(NC(=O)Cc3cccc(F)c3)cc2s1 | -80*
Cc1nc(SCC(=O)Nc2nc3ccccc3s2)c(C#N)c(C)c1C | 100
Cc1cccc(NC(=O)c2ccc(C)c(S(=O)(=O)N3CCCCC3)c2)n1 | -116*
CC(=O)c1cc(C#N)c(SCc2ccccc2)nc1C | -85*
SMILES | aSyn UTR act
O=C(Nc1ccc(N2CCOCC2)cc1)c1cnccn1 | 67
Cc1ccc2c(c1)COc1c3ccc(C(=O)N4CCCCC4)cc3nn1-2 | -108*
Cc1nnc2n(c1=O)N=C(c1ccc(Cl)cc1)CS2 | -93*
CCn1cc(Br)c(C(=O)Nc2ccc(Cl)c(Cl)c2)n1 | -151*
CSc1ccccc1-c1nnc(-c2ccc(Cl)cc2Cl)o1 | -109*
Cc1ccc(OCC(=O)Nc2ccccc2F)cc1C | -178*
N/C(=N\OC(=O)c1ccc(Cl)cc1Cl)c1cccnc1 | -70*
CC(=O)c1sc2nc(-c3cccs3)ccc2c1N | -272*
COc1cc2c(cc1OC)C(c1ccccc1)N(C(=O)CCl)CC2 (stereo not drawn) | -86*
CC(=O)c1ccc(Nc2c3c(nc4ccccc24)CCCC3)cc1 | -195*
CC1(C)SC(=S)N(NC(=O)Nc2cccc3ccccc23)C1N(O)C(=O)Nc1ccccc1 (stereo not drawn) | -88*
Oc1c(Cl)cc(Cl)cc1C=Nc1cc(C(F)(F)F)ccc1N1CCc2ccccc2C1 | -98*
CC(=O)Nc1cccc(-c2csc(Nc3ccccn3)n2)c1 | -120*
COc1ccc(C2=NOC(C(=O)NCc3ccco3)C2)cc1 (stereo not drawn) | -77*
CC(C)c1ccc(C(=O)NNC(=O)C2C3CCC(C3)C2C(=O)O)cc1 (stereo not drawn) | -115*
CC(C)Cc1cc(C(=O)Nc2ccc3c(c2)OCO3)no1 | -184*
Cc1ccc(SSc2cc(C)ccc2N)c(N)c1 | -203*
CCN(CC)S(=O)(=O)c1cccc(-c2nnc(SCc3nc4ccccc4s3)o2)c1 | -113*
Cc1cc(N2CCCC2)ccc1/C=C1\NC(=S)N(C)C1=O | -261*
O=c1sc2ccccc2n1COc1ccc(Cl)cc1 | -90*
O=C(Nc1ccccc1)N1CCc2ccccc2C1 | -126*
COc1ccc(C(=O)Nn2c(SCC(=O)NCC3CCCO3)nc3ccccc3c2=O)cc1 (stereo not drawn) | 87
O=C(COc1ccc2ccccc2c1Br)Nc1cccnc1 | -210*
COc1ccc(OCCn2cnc3ccccc32)cc1 | -70*
c1ccc(Nc2nc3ccccc3[nH]2)nc1 | -169*
SMILES | aSyn UTR act
COc1ccc2sc3c(=O)[nH]c4ccccc4c3c2c1 | 63
COc1ccc2nc(NC(=O)CSc3nnnn3C)sc2c1 | -122*
O=[N+]([O-])c1ccc2nc(-c3ccccc3)[nH]c2c1 | -121*
Cc1ccc(Nc2nc(NCCO)c3ccccc3n2)cc1C | -76*
CSc1cccc(NC(=S)Nc2cc(C)ccc2C)c1 | -139*
Oc1[nH]c2ccc(Br)cc2c1N=Nc1ccc(C(F)(F)F)cn1 | -68*
OCCCNc1c2ccccc2nc2ccccc12 | -155*
COC(=O)C1(C)CCC(C(=O)Nc2ccccc2)C1(C)C (stereo not drawn) | 62
O=C(Nc1nc2ccc(Cl)cc2s1)c1ccc(Br)o1 | -237*
CCC1CCC(C(=O)NC(C(=O)Nc2ccc3c(c2)OCCO3)C(C)C)CC1 (stereo not drawn) | -84*
Cc1ccc(NC(=O)n2ncc3c(C)cccc32)cc1F | -71*
O=Nc1c(-c2ccccc2)cc2ccccn12 | -211*
COc1cccc(N2CCN(C3C4CC5CC(C4)CC3C5)CC2)c1 (stereo not drawn) | -95*
N#C/C(=C\c1ccc(OCc2ccccc2)cc1)C(=O)Nc1ccc(C(=O)O)cc1 | -96*
C/C(=N\Nc1ccc([N+](=O)[O-])cc1)c1ccc(O)cc1 | -217*
O=[N+]([O-])c1cccc(/C=C/c2ccc3cccc(O)c3n2)c1 | -82*
Cc1ccc(/C=C/c2nnc(-c3ccc(C)cc3)o2)cc1 | -69*
O=C(Nc1ccccc1C(=O)NCCc1ccccc1)c1cnccn1 | -68*
CSc1ccc(NC(=O)NCc2ccccc2)cc1 | -152*
Cc1nc(N)nc(N)c1/C=C/C(C)(C)c1ccc(Cl)cc1 | 125
Nc1ccc(N2CCCCC2)cc1N1CCCCC1 | 85
Clc1ccc(/C=N/N2CCCCC2)cc1 | -103*
COC(=O)c1ccc(NC(=S)Nc2ccccn2)cc1 | -171*
COc1cc(Cl)ccc1OCc1cc(C(=O)N2C[C@@H]3CCC[C@H]2C3)no1 | -176*
CCn1nnc(NC(=O)c2ccc(-c3ccccc3[N+](=O)[O-])o2)n1 | -90*
SMILES | aSyn UTR act
Cc1ccccc1CSc1nnc(-c2cnccn2)n1C | -105*
O=C(Nc1nccs1)C(Br)C(Br)c1ccccc1 (stereo not drawn) | -75*
Cc1ccc(C)c(NC(=O)N2CCc3ccccc3C2)c1 | -67*
CCOc1ccc(-c2noc(-c3cccnc3)n2)cc1OC | -95*
COc1ccc(NC(C)=O)cc1S(=O)(=O)Nc1ccccc1C(=O)NCCc1ccccc1 | -128*
CCOc1ccc(/C=C/C2=Cc3c(sc(NC(=O)CSc4n[nH]c(N)n4)c3C#N)C(C)(C)C2)cc1 | -95*
COc1cc(N=Nc2ccc3ccccc3c2)ccc1O | -144*
COc1ccc(NC(=O)Nc2ccc3c(c2)OCO3)c(C)c1 | -81*
CCOC(=O)c1c(-c2ccccc2)cn2c(C)cc(C)nc12 | -150*
CCOC(=O)c1sc(NC(=O)c2ccc(Br)o2)cc1C | -236*
Cc1cc(NC(=O)/C=C/c2ccccc2Cl)n(-c2nc3ccccc3[nH]2)n1 | -111*
Cc1ccc([N+](=O)[O-])cc1N/C=C1\CCc2ccccc2C1=O | -163*
Cc1nc(-c2noc(-c3ccc(Cl)cc3)n2)c(C(F)(F)F)o1 | -103*
